Screening data deposited in PubChem BioAssay by Johns Hopkins Ion Channel Center.
Rows were chosen to be rich in hits. Some 2.3% of all compounds tested hit in one or more screens of this group.
ANO1 block – mouse TMEM16A channel inhibition, primary screen. HEK293 TMEM16A/YFP iodide influx fluorescence, ionomycin. normalized B-score (activity score, 25-100; higher = stronger inhibition) at 10 µM. hit rate 1.2% among 310,000;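 active = ratio plate-corrected score three or more library SD toward inhibition, starting fluorescence score within five deviations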;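 also: score derived from kinetic fluorescence span divided by baseline fluorescence per well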
Target sequence (Q8BHY3 whole entry, looked up): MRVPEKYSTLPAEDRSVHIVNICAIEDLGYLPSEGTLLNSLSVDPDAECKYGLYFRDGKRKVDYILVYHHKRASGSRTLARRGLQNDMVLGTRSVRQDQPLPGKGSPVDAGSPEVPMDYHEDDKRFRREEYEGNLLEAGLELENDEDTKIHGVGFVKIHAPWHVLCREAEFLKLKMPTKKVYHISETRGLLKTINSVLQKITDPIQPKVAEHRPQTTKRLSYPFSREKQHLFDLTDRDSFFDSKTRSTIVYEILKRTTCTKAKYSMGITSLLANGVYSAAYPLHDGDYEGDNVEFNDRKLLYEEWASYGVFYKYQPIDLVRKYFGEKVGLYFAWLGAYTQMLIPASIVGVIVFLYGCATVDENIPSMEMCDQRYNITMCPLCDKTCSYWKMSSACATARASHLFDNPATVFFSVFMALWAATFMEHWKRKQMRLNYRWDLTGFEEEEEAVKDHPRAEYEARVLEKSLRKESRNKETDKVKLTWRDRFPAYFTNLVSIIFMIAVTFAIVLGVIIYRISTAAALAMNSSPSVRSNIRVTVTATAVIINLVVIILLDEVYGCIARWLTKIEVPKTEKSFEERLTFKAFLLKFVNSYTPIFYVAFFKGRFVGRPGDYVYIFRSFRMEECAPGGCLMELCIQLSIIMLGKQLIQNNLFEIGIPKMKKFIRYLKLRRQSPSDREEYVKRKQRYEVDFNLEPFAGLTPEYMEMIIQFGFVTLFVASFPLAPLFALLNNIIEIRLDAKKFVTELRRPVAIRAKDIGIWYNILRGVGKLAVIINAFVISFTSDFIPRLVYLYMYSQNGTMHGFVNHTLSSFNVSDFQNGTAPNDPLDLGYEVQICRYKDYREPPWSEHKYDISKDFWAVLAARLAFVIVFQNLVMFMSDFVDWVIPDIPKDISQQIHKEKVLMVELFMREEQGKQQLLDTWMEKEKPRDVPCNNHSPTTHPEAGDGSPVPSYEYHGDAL
TMEM16A act – activates or potentiates the mouse TMEM16A chloride channel; hit rate 0.3% among 340,000; Q8BHY3; HEK293 TMEM16A/YFP-H148Q/I152L, iodide quench fluorescence; stronger effect = lower value; B-score at 10 µM;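 active = fluorescence-ratio B-score plate-corrected deviation score at least 3 library SD below zero, with starting fluorescence score within 5 deviations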;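 also: channel opened by trigger with iodide after compound preincubation; score built on the fluorescence ratio of max minus min over baseline; more negative score means more quench and so TMEM16A activation or potentiation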
CHT block – inhibits the human high affinity choline transporter | Q9GZV3 | CHT-expressing cells, membrane potential dye, choline response; stronger effect = lower value | B-score at 10 µM | hit rate 0.86% among 310,000;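 active = B-score over 3 SD under the library average, and starting fluorescence ratio not unusually high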;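 also: choline stimulus applied at its EC90 after an EC20 pre-addition; B-score computed on integrated fluorescence ratio after choline addition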
CHT PAM – allosterically activates the human high affinity choline transporter. CHT-expressing cells, membrane potential dye, choline EC20; stronger effect = higher value; LV-AA mutant CHT in HEK293 cells. AID 488977. Q9GZV3. hit rate 0.49% among 310,000. B-score at 10 µM;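 active = initial fluorescence not abnormally high and integrated response B-score, plate-corrected, over 3 SD above library mean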
CHT act confirm – confirmation of human choline transporter (CHT) activators | CHT-expressing cells, membrane potential dye fluorescence (FDSS); % of choline EC20–EC90 response window; HEK293 expressing CHT LV-AA mutant; choline added at its EC20 | activation, % at 10 µM | shares compounds with CHT PAM | hit rate 91% among 2,500;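 active = primary screen active, with duplicate mean activation above negative control mean plus 3 SD, cut at about 11% in these data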
HEK293 MP dye – CHT activator counter-screen hit in parental HEK293 cells. hit rate 62% among 2,500. shares compounds with CHT PAM. membrane potential dye fluorescence (FDSS); measured after EC20 choline addition. AID 623908. ratio readout change at 10 µM, hits read low;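 active = duplicate-averaged ratio beyond 3 SD from buffer wells, up or down, though filed actives are nearly all decreases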
An asterisk follows results filed as active; i = inactive; nt = not tested or not shown.

SMILES | ANO1 block | TMEM16A act | CHT block | CHT PAM | CHT act confirm | HEK293 MP dye
COc1ccc([C@@]23Oc4cc(OC)cc(OC)c4[C@]2(O)[C@H](O)[C@H](C(=O)N(C)C)[C@H]3c2ccccc2)cc1 | nt | i | nt | nt | nt | nt
CC1CCCC(NC(=O)C2CCN(C(=O)Nc3ccccc3)CC2)C1C (stereo not given) | i | i | i | i | nt | nt
O=C(c1ccc(Cl)cc1)C1CCN(C(=S)Nc2ccccc2)CC1 | nt | i | nt | nt | nt | nt
CCC(=O)OCC(=O)[C@@]1(OC(=O)CC)[C@@H](C)C[C@H]2[C@@H]3CCC4=CC(=O)C=C[C@]4(C)[C@@]3(Cl)[C@@H](O)C[C@@]21C | i | i | i | i | nt | nt
Cc1cc(F)ccc1S(=O)(=O)Nc1ccccc1C(=O)NC1CCN(Cc2ccccc2)CC1 | nt | i | nt | nt | nt | nt
Cc1cc(C)n2ncc(C(=O)NCc3cccnc3)c2n1 | i | i | i | i | 42* | -38*
CC(=O)NCCc1ccc(C(=O)COC(=O)c2cc(C)oc2C)cc1 | nt | i | nt | nt | nt | nt
Cc1ccc(C)c(NS(=O)(=O)c2cc3c4c(c2)CC(=O)N4CCC3)c1 | i | i | i | i | nt | nt
CC(=O)C[C@@H](O)CC(=O)[C@@H]1OC(=O)CCCCCCCc2ccccc21 | nt | i | nt | nt | nt | nt
Cc1ccccc1-c1nnn(Cc2cccc(S(=O)(=O)N3CCOCC3)c2)n1 | nt | i | nt | nt | nt | nt
O=C(CCSc1ccc(Cl)cc1)Nc1cccnc1 | i | i | i | i | nt | nt
CC(C)CC(COCc1ccc([N+](=O)[O-])cc1)N1CCN(C(=O)c2ccc(C(F)(F)F)cc2)CCC1=O (stereo not given) | i | i | i | i | 29* | i
Cc1cc(Cn2ccnc2)c(C)cc1Cn1ccnc1 | i | i | i | i | 45* | -41*
O=C(NC1CCCCC1)C(c1ccco1)N(Cc1cccnc1)C(=O)C1COc2ccccc2O1 (stereo not given) | i | i | i | i | 13* | i
CC(=O)OC1CC2(C)C(CCC2(O)C(C)=O)C2CCC3C(Cl)C(=O)CCC3(C)C12 (stereo not given) | nt | i | nt | nt | nt | nt
CCOc1cc(/C=C/C(=O)OCC(=O)NCC2CCCO2)cc(Cl)c1OC (stereo not given) | nt | i | nt | nt | nt | nt
COCCCN1C(=O)C(=O)/C(=C(/O)c2ccccc2)C1c1ccc(N(C)C)cc1 (stereo not given) | i | i | i | i | nt | nt
CN(Cc1ccc(F)cc1)C(=O)C(c1ccccc1)c1ccccc1 | i | i | i | i | 37* | i
CC(Oc1ccccc1)C(=O)N(CCC1=CCCCC1)c1c(N)n(Cc2ccccc2)c(=O)[nH]c1=O (stereo not given) | i | i | i | i | 11* | i
COc1ccc(OC)c(C(=O)COC(=O)C(CCSC)NC(=O)COc2ccccc2)c1 (stereo not given) | i | i | i | i | 26* | i
CCOC(=O)c1c(C)n(-c2ccc(OC)cc2)c2ccc(O)c(CN(C)C)c12 | i | i | i | 6.5* | 9 | -26*
CC(=O)CCc1ccc(OCCCCN2CCC(Cc3ccccc3)CC2)cc1 | i | i | i | i | 15* | -26*
c1ccc(-c2ccccc2OCCCN2CCCC2)cc1 | i | i | i | i | 2 | i
CN1CCN(C(=O)CCCN2C(=O)/C(=C/c3cccc(Br)c3)SC2=S)CC1 | nt | i | nt | nt | nt | nt
COc1ccc(S(=O)(=O)N2CCCCCC2)cc1C(=O)N(C)CCOc1ccccc1 | i | i | i | 6.5* | 27* | i
COc1cc(C(=O)N/C(=C\c2cn(C)c3ccccc23)C(=O)NCCCn2ccnc2)cc(OC)c1OC | i | i | i | i | nt | nt
CN1C(=O)c2c(sc3c2CC(C)(C)SC3)N2CCN=C12 | i | i | i | 15* | 60* | -55*
